From ChEMBL document CHEMBL1961873, “Compounds: GSK PKIS; Assays: Nanosyn kinase panel” (2012)
Values joined by “and” are separate entries in the source; they are usually repeats but may differ in a detail not shown here. Identical values can stand only once.

Key:
[1] = target: Serine/threonine-protein kinase pim-2 (Homo sapiens) (UniProt Q9P1W9); settings: at 1 µM;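 note: each value is a mean of the inhibition measurements against the kinase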
[2] = target: Serine/threonine-protein kinase pim-3 (Homo sapiens) (UniProt Q86V86); settings: at 0.1 µM
[3] = target: Serine/threonine-protein kinase pim-3 (Homo sapiens) (UniProt Q86V86); settings: at 1 µM
[4] = target: T1, MAP kinase-activated protein kinase 5 (Homo sapiens) (UniProt Q8IW41); settings: at 0.1 µM
T1 sequence (whole entry): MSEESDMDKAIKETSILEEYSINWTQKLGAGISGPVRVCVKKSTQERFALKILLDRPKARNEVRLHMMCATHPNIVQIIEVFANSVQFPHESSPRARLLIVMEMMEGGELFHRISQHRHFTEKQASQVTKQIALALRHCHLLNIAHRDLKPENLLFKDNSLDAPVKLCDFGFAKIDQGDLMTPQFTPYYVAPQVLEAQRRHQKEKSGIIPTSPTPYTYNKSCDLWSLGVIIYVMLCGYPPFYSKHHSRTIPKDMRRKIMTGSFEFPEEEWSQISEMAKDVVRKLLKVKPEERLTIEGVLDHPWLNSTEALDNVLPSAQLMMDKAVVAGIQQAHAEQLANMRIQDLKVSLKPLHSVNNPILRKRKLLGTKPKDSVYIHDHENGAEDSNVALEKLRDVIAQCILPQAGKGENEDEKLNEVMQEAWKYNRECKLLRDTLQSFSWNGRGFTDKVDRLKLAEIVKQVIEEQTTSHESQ

[5] = target: T1, MAP kinase-activated protein kinase 5 (Homo sapiens); settings: at 1 µM
[6] = target: Serine/threonine-protein kinase SIK1 (Homo sapiens) (UniProt P57059); settings: at 0.1 µM
Serine/threonine-protein kinase SIK1 (Homo sapiens), sequence (P57059 whole entry): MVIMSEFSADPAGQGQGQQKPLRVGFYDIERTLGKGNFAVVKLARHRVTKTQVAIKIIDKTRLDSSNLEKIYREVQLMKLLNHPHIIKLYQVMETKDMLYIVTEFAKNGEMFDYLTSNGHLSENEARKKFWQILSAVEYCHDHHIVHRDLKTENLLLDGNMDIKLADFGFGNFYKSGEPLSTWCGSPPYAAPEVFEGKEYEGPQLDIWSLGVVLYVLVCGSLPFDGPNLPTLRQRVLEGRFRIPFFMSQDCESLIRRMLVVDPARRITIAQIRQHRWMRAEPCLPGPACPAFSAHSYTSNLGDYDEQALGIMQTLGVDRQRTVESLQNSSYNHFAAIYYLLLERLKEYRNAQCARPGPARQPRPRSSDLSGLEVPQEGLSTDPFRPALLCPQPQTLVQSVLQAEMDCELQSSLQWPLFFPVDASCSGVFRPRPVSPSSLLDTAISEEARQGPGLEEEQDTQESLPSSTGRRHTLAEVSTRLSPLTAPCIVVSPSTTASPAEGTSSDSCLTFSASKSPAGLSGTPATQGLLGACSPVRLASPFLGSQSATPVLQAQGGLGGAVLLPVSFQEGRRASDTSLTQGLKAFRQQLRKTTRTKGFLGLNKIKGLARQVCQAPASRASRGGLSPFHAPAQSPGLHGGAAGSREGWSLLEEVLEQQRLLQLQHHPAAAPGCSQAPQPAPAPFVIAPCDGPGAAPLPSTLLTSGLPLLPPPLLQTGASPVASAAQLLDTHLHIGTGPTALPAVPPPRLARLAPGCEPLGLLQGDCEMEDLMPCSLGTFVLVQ

[7] = target: Serine/threonine-protein kinase SIK1 (Homo sapiens) (UniProt P57059); settings: at 1 µM
[8] = target: Serine/threonine-protein kinase SIK2 (Homo sapiens) (UniProt Q9H0K1); settings: at 0.1 µM
Serine/threonine-protein kinase SIK2 (Homo sapiens), sequence (Q9H0K1 whole entry, looked up): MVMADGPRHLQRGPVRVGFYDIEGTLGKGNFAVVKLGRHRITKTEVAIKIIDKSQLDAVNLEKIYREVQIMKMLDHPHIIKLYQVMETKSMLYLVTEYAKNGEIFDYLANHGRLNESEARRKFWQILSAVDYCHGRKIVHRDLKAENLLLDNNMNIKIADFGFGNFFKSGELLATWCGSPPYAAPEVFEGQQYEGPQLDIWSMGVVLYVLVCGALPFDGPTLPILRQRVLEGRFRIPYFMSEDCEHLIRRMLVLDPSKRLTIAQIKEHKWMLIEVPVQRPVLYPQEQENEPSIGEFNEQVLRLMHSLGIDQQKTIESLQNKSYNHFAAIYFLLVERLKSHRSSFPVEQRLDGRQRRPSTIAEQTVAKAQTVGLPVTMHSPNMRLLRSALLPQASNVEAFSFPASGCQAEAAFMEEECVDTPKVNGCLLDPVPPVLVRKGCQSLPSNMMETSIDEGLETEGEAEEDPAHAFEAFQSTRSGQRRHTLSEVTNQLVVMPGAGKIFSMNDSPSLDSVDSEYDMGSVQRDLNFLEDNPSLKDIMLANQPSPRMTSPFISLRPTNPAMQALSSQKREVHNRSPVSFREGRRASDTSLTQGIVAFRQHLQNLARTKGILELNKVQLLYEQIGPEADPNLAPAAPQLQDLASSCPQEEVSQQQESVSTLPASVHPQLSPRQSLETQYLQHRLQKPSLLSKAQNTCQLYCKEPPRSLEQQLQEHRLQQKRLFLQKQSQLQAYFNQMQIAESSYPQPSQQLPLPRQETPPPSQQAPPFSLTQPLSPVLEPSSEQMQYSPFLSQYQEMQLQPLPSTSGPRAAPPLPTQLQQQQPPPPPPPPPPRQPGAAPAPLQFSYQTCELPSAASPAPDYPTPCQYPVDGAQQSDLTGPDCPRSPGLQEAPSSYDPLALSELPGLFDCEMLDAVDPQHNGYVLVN

[9] = target: Serine/threonine-protein kinase SIK2 (Homo sapiens) (UniProt Q9H0K1); settings: at 1 µM
[10] = target: T2, Serine/threonine-protein kinase TBK1 (Homo sapiens) (UniProt Q9UHD2); settings: at 0.1 µM
T2 sequence (whole entry): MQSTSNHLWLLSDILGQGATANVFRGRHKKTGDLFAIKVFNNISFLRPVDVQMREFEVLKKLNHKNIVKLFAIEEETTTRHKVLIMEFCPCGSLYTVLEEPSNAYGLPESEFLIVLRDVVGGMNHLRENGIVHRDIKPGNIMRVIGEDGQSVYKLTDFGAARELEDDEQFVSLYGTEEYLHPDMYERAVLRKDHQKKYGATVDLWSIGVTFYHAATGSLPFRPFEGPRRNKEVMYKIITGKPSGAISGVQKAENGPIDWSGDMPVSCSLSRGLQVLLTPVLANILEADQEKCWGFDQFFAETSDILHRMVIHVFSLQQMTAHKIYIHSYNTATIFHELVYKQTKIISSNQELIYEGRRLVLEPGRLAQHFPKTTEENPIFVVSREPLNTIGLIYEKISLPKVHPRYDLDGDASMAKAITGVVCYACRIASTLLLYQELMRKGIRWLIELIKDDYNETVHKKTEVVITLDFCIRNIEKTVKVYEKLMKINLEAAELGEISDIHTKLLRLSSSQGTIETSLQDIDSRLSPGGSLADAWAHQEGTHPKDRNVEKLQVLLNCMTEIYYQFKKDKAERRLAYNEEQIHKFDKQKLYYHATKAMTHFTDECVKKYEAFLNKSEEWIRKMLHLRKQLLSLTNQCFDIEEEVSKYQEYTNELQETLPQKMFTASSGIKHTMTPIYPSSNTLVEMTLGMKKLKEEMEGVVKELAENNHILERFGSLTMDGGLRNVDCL

[11] = target: T2, Serine/threonine-protein kinase TBK1 (Homo sapiens); settings: at 1 µM
[12] = target: T3, Testis-specific serine/threonine-protein kinase 1 (Homo sapiens) (UniProt Q9BXA7); settings: at 0.1 µM
T3 sequence (whole entry): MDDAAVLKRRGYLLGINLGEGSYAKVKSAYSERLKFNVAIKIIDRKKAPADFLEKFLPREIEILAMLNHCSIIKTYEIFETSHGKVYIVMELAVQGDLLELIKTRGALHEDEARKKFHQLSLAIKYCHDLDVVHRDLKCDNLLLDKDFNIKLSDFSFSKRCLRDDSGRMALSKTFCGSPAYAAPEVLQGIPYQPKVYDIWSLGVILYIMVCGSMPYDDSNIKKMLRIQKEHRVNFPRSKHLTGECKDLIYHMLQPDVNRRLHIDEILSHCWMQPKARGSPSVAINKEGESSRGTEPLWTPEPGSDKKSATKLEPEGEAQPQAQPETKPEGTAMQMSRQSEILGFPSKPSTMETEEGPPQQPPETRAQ

[13] = target: T3, Testis-specific serine/threonine-protein kinase 1 (Homo sapiens); settings: at 1 µM
[14] = target: T4, Testis-specific serine/threonine-protein kinase 2 (Homo sapiens) (UniProt Q96PF2); settings: at 0.1 µM
T4 sequence (whole entry): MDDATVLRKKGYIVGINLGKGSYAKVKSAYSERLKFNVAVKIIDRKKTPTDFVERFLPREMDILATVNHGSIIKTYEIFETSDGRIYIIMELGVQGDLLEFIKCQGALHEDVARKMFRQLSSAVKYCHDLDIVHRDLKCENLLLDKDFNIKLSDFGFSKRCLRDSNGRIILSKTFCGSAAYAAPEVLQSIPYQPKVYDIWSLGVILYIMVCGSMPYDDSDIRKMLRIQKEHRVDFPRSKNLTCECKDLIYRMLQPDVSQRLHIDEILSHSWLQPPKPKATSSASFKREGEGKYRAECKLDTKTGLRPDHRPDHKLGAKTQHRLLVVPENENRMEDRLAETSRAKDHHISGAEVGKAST

[15] = target: T4, Testis-specific serine/threonine-protein kinase 2 (Homo sapiens); settings: at 1 µM
[16] = target: Casein kinase I isoform alpha (Homo sapiens) (UniProt P48729); settings: at 0.1 µM
Casein kinase I isoform alpha (Homo sapiens), sequence (P48729 2-337 limits assumed): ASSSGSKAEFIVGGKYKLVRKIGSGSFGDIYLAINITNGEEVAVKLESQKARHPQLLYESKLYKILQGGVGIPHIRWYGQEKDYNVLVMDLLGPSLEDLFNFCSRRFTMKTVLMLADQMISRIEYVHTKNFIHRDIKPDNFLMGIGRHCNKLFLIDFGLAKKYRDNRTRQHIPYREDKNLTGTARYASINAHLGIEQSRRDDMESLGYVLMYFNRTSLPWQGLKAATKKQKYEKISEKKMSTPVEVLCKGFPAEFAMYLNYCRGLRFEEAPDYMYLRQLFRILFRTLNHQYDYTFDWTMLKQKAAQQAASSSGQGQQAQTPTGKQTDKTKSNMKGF

[17] = target: Casein kinase I isoform alpha (Homo sapiens) (UniProt P48729); settings: at 1 µM
[18] = target: Casein kinase I isoform gamma-1 (Homo sapiens) (UniProt Q9HCP0); settings: at 0.1 µM
Casein kinase I isoform gamma-1 (Homo sapiens), sequence (Q9HCP0 whole entry, looked up, canonical isoform): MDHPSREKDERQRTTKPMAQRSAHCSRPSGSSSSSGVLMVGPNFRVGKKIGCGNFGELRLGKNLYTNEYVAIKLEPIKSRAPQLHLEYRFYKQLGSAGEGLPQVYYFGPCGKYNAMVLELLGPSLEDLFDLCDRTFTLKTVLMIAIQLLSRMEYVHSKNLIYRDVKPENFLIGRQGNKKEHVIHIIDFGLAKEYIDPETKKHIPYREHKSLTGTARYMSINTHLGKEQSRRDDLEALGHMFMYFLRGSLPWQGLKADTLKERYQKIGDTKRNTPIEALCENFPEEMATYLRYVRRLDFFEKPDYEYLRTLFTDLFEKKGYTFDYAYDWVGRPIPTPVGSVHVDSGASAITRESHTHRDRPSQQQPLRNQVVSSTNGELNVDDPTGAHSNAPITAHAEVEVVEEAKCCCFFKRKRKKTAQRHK

[19] = target: Casein kinase I isoform gamma-1 (Homo sapiens) (UniProt Q9HCP0); settings: at 1 µM
[20] = target: Casein kinase I isoform gamma-2 (Homo sapiens) (UniProt P78368); settings: at 0.1 µM;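 note: values are mean inhibition figures reported as part of the GSK PKIS dataset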
Casein kinase I isoform gamma-2 (Homo sapiens), sequence (P78368 whole entry, looked up, canonical isoform): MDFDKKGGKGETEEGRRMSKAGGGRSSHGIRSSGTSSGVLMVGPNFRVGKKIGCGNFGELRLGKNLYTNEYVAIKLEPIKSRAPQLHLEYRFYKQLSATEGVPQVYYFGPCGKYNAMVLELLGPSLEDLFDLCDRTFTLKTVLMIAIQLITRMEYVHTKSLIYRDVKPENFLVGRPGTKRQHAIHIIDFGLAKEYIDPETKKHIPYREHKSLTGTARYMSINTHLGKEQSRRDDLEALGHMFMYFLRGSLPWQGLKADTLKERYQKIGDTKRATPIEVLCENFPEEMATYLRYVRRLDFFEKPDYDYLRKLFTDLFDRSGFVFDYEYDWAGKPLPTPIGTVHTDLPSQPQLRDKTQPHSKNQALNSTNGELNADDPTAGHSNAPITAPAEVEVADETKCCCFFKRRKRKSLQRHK

Serine/threonine-protein kinase pim-2 (Homo sapiens), sequence (Q9P1W9 whole entry, looked up): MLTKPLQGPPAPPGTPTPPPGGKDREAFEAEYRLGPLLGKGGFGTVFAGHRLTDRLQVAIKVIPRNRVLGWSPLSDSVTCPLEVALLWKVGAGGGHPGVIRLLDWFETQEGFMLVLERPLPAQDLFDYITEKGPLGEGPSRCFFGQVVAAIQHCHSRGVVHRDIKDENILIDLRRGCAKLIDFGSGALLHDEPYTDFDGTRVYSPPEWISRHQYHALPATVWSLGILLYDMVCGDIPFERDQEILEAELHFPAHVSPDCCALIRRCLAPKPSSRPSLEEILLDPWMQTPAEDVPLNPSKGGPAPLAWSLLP

SMILES | inhibition [1] | inhibition [2] | inhibition [3] | inhibition [4] | inhibition [5] | inhibition [6] | inhibition [7] | inhibition [8] | inhibition [9] | inhibition [10] | inhibition [11] | inhibition [12] | inhibition [13] | inhibition [14] | inhibition [15] | inhibition [16] | inhibition [17] | inhibition [18] | inhibition [19] | inhibition [20]
Nc1nonc1-c1nc2cnccc2n1C1CC1 | 11.3% and 9.18% | 3.94% and 4.22% | 30.6% and 32.5% | 0.67% and 1.06% | -0.55% and 4.15% | 6.64% and 2.66% | 8.35% and 5.12% | 0.75% and 5.71% | 5.93% and 2.36% | 7.96% and 1.98% | 15.3% and 9% | 3.32% and 4.38% | 14.5% and 17.5% | 1.12% and 1.1% | -1.21% and 1.4% | 6.95% and 4.09% | 6.23% and 9.54% | 3.2% and -1.18% | 3.96% and -0.27% | 1.76% and -1.82%
COc1ccc2ncn(-c3cc(O[C@H](C)c4ccccc4C(F)(F)F)c(C(N)=O)s3)c2c1 | 0.75% | 1.24% | 7.53% | -0.11% | -0.07% | -1.94% | 15.9% | 4.06% | 5.38% | 1.28% | -0.87% | 1.48% | 1.53% | -0.29% | 0.97% | 0.31% | 2.23% | -1.06% | -0.1% | -0.92%
CCN1CCC(C(=O)Nc2n[nH]c3nnc(-c4cccc(F)c4F)cc23)CC1 | 0.25% | -0.6% | 2.08% | 0.03% | -0.34% | -3.64% | 0.15% | -2.38% | -0.5% | 0.48% | 0.85% | -0.97% | -0.75% | 0.04% | 0.43% | -1.81% | -0.5% | 1.73% | -0.13% | -0.42%
CN1CCN(Cc2ccc(-c3cc4ncnc(Nc5ccc(OCc6cccc(F)c6)c(Cl)c5)c4s3)o2)CC1 | 0.42% and 1.37% | -0.99% and -1.6% | 0.95% and 2.39% | 0.79% and 1.52% | 0.84% and 3.86% | 4.03% and 8.14% | 12.8% and 15.9% | 2.15% and 4.89% | 1.94% and 9.4% | 1.51% and 5% | 2.76% and 4.14% | 2.79% and 6.19% | 3.62% and 7.65% | 0.34% and 4.58% | 0.35% and 5.87% | 3.03% and 3.11% | 4.88% and 3.62% | 2.79% and 5.01% | 4.51% and 5.57% | 2.31% and 3.69%
Cc1c2ccc(N(C)c3ccnc(Nc4cccc(S(N)(=O)=O)c4)n3)cc2nn1C | -3.16% | -1.16% | -2.47% | 1.9% | 1.08% | 4.24% | 27.6% | 3.64% | 9.51% | 4.99% | 8.43% | 3.59% | 3.32% | 1.26% | 1.14% | 3.21% | 4.51% | 1.31% | 1.52% | -0.37%
CC1=C(C(=O)Nc2ccc3[nH]ncc3c2)C(c2ccc(F)cc2)N=C(c2ccc(C(F)(F)F)nc2)N1 (stereo not given) | 0.66% | 0.08% | -1.05% | 0.55% | 0.22% | 4.91% | 4.39% | 2.09% | 4.41% | -0.16% | 2.03% | 1.72% | -0.03% | 0.88% | -1.54% | 0.89% | 2.81% | 3.19% | 2.72% | 0.59%
CS(=O)(=O)Nc1ccc(-c2ccc3c(NC(=O)C4CC4)n[nH]c3c2)cc1 | 4% | 0.02% | 2.14% | 0.66% | -1.55% | 3.97% | 5.51% | 5.95% | 1.37% | 0.86% | 7.65% | 2.9% | 2.78% | 0.58% | -0.76% | -2.5% | 3.8% | 2.55% | 4.34% | 1.91%
